# From the supplement of paper PMC9135407
# Where “and” joins values, the source holds several entries; their conditions need not be identical. Equal entries are not always repeated. Structures can show the parent of a compound that is named as a salt. Screen size: about 5,800 compounds; about 620 (11%) showed activity. Many of the other results were omitted from the sample, so actives are more common in it than they were. Values without a mark were called inactive.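 How the source made its calls: active = score above a cut-off or among the top three wells of a plate; in these data no inactive exceeds 0.85.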
# Tested on: primary human hepatic stellate cells (donor 1)
# Experiment: scaled lipid accumulation score (0 = DMSO-like, 1 = nortriptyline-like); higher = stronger HSC inactivation (lipid re-accumulation), active = hit call of the paper
# Conditions: 48 h
# Experimental: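 Primary lipid accumulation screen in primary human hepatic stellate cell myofibroblasts (donor 1, passage 8) in 384-well plates. 100 nL of library compound was pin-transferred into 30 µL medium in duplicate, and cells were treated for 48 h. The 'Scaled' score combines distance from plate baseline, toxicity and reproducibility penalties, and is normalised to nortriptyline (positive) and DMSO (negative) controls on each plate. A hit is defined as scaled >0.85 or among the top 3 wells per plate.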
# [1] = library stock concentration: 3.33 mM
# [2] = library stock concentration: 10 mM
# [3] = library stock concentration: 1 mM
# [4] = library stock concentration: 2 mM
structure (smiles),measurement,setting,value
CN1CCN2c3ncccc3Cc3ccccc3C2C1 (stereo not drawn) [Mirtazapine],scaled lipid accumulation score,[1],≤ 0
same,scaled lipid accumulation score,[2],0.104
CN1CCN2c3ccccc3Cc3ccccc3C2C1.Cl (stereo not drawn) [Mianserin hydrochloride],scaled lipid accumulation score,[2],0.869 (active)
CN1CCN2c3ncccc3Cc3ccccc3C2C1 (stereo not drawn) [mirtazapine],scaled lipid accumulation score,[2],0.317
CN1CCN2c3ncccc3Cc3ccccc3C2C1 (stereo not drawn),scaled lipid accumulation score,[2],0.409
CN1CCN2c3ccccc3Cc3ccccc3C2C1 (stereo not drawn) [Mianserin HCl],scaled lipid accumulation score,[1],0.172
same,scaled lipid accumulation score,[2],0.188
"Cc1c(C)c2c(c(C)c1O)CC[C@@](C)(CCC[C@H](C)CCC[C@H](C)CCCC(C)C)O2 (racemic) [Tocopherol (R,S)]",scaled lipid accumulation score,,≤ 0
CN1CCN(c2c(F)cc3c(=O)c(C(=O)O)cn(CCF)c3c2F)CC1 [Fleroxacin],scaled lipid accumulation score,library stock concentration: 5.4 mM,≤ 0
CCCCCC(=O)/C=C/C=C\C/C=C\C/C=C\CCCC(=O)O [15-Ketoicosatetraenoic acid],scaled lipid accumulation score,library stock concentration: 100 uM,≤ -0.021
CC(=O)Nc1ncc([N+](=O)[O-])s1 [Nithiamide],scaled lipid accumulation score,[1],≤ 0
same,scaled lipid accumulation score,[2],≤ -0.001
CC(=O)Nc1ncc([N+](=O)[O-])s1,scaled lipid accumulation score,[2],≤ 0
COc1ccc(CNC(=O)Nc2ncc([N+](=O)[O-])s2)cc1 [GSK-3b Inhibitor VIII],scaled lipid accumulation score,[1],≤ 0
COc1ccc(CNC(=O)Nc2ncc([N+](=O)[O-])s2)cc1 [listing 1 of 2 here],scaled lipid accumulation score,[2],0.864 (active)
COc1ccc(CNC(=O)Nc2ncc([N+](=O)[O-])s2)cc1 [listing 2 of 2 here],scaled lipid accumulation score,[1],0.006
O=C(c1ccccc1)c1ccc(N2CCOCC2)cc1O [DNA-PK Inhibitor V],scaled lipid accumulation score,[1],≤ 0
"CCCCC(C)(C)[C@H](O)/C=C/[C@H]1C(=O)C[C@H](O)[C@@H]1C/C=C\CCCC(=O)O [16,16-dimethyl Prostaglandin D2]",scaled lipid accumulation score,[3],≤ 0
O=C1NC(=O)[C@@H](c2cn3c4c(cccc24)CCC3)[C@@H]1c1c[nH]c2ccccc12 [Tivantinib],scaled lipid accumulation score,library stock concentration: 80 uM,≤ -0.009
same,scaled lipid accumulation score,library stock concentration: 400 uM,0.071
same,scaled lipid accumulation score,[4],≤ -0.009
same,scaled lipid accumulation score,[2],0.169
"CCCCCC(=O)CC[C@H]1C(=O)C[C@H](O)[C@@H]1C/C=C\CCCC(=O)O [13,14-dihydro-15-keto Prostaglandin D2]",scaled lipid accumulation score,[3],≤ 0
C=CC(=O)Nc1cc(Nc2nccc(-c3cn(C)c4ccccc34)n2)c(OC)cc1N(C)CCN(C)C [listing 1 of 3 here],scaled lipid accumulation score,[4],1.01 (active)
C=CC(=O)Nc1cccc(Nc2nc(Nc3ccc(NC4CN(CCF)C4)cc3OC)ncc2C(F)(F)F)c1,scaled lipid accumulation score,[1],≤ -0.009
same,scaled lipid accumulation score,[2],0.811
COc1cc(N2CCN(C)CC2)ccc1Nc1nccc(-c2cn(C)c3cnccc23)n1,scaled lipid accumulation score,[1],≤ -0.009
same,scaled lipid accumulation score,[2],0.446
C=CC(=O)Nc1cccc(Nc2nc(Nc3ccc(N4CCN(C(C)=O)CC4)cc3OC)ncc2C(F)(F)F)c1,scaled lipid accumulation score,[1],≤ -0.009
same,scaled lipid accumulation score,[2],0.063
C=CC(=O)Nc1cc(Nc2nccc(-c3cn(C)c4ccccc34)n2)c(OC)cc1N(C)CCN(C)C [listing 2 of 3 here],scaled lipid accumulation score,[1],0.983 (active)
C=CC(=O)Nc1cc(Nc2nccc(-c3cn(C)c4ccccc34)n2)c(OC)cc1N(C)CCN(C)C [listing 3 of 3 here],scaled lipid accumulation score,[2],≤ 0
"CCN1CCCC1CNC(=O)c1cc(S(N)(=O)=O)ccc1OC (single isomer, unassigned; (-)) [(-)-Sulpiride]",scaled lipid accumulation score,[2],≤ 0
O=C1CCc2c(ccc3ccccc23)O1 [Splitomicin],scaled lipid accumulation score,[2],≤ -0.006
CCCCC[C@@H](O)/C=C/[C@@H]1[C@H](C/C=C\CCCC(=O)O)[C@@H](O)C[C@H]1O [8-iso-15(R)-Prostaglandin F2.alpha.],scaled lipid accumulation score,[3],≤ 0
CCCCC[C@H](O)/C=C/[C@@H]1[C@@H](C/C=C\CCCC(=O)NC(CO)CO)[C@@H](O)C[C@H]1O [Prostaglandin F2.alpha. serinol amide],scaled lipid accumulation score,[3],≤ 0
Nc1ncnc2c1c(I)cn2[C@@H]1O[C@H](CO)[C@@H](O)[C@H]1O [5-Iodotubercidin],scaled lipid accumulation score,[1],≤ 0
CCCCC[C@H](O)/C=C/[C@H]1C=CC(=O)[C@@H]1C/C=C\CCCC(=O)O [Prostaglandin A2],scaled lipid accumulation score,[3],≤ 0 and ≤ -0.021
CC(=O)O.N=C(N)N/N=C/c1c(Cl)cccc1Cl [Guanabenz acetate],scaled lipid accumulation score,[2],0.999 (active)
N=C(N)N/N=C/c1c(Cl)cccc1Cl [Guanabenz Acetate],scaled lipid accumulation score,[1],≤ 0
same,scaled lipid accumulation score,[2],0.578
N=C(N)NC(=O)Cc1c(Cl)cccc1Cl [Guanfacine HCl],scaled lipid accumulation score,library stock concentration: 7.1 mM,≤ -0.006
N=C(N)N/N=C/c1c(Cl)cccc1Cl [Guanabenz acetate],scaled lipid accumulation score,,0.45
same,scaled lipid accumulation score,library stock concentration: 6.9 mM,0.304
same,scaled lipid accumulation score,library stock concentration: 8.7 mM,0.227
same,scaled lipid accumulation score,[2],0.426 and 0.365
N=C(N)NC(=O)Cc1c(Cl)cccc1Cl [Guanfacine hydrochloride],scaled lipid accumulation score,,≤ 0
same,scaled lipid accumulation score,[2],0.148 and 0.048
